These results are taken from PubChem BioAssay AID651953 (The Scripps Research Institute Molecular Screening Center, 2012).

Molecules are shown by their SMILES. In all, about 2,400 compounds went through this assay and about 430 (18%) were called active. The list is a sample of the results. Values without a mark were called inactive. Rule as the data show it: active = activation above about 12%; inactive = the rest.

A short description of this experiment: calcium activation in Ga16-expressing cells, counter-screen for TAAR1 antagonist project, cell-based, fluorescence (AID 651953).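 Also: 0% = vehicle wells and 100% = saturating stimulus response.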 Conditions: agonist counterscreen, at 3 µM, hits give high values. In general terms: The purpose of a counterscreen is to sort out artefacts and off-target activity.
Regarding `O=C(NCC1CCCO1)c1cc2c([nH]c3ccccc32)c(-c2ccc(F)cc2)n1` (stereo not given), the activation was 6.43%.
Under `CSC(=S)N/N=C/c1c[nH]c2ccccc12` stands 6.16%; under `COc1ccc2[nH]c(=O)c(CN(Cc3cccnc3)S(=O)(=O)c3ccccc3F)cc2c1`, 9.12%.
Regarding `COc1ccc(-c2cc(C(=O)N(C)CC(=O)Nc3ccccc3Cl)c3ccccc3n2)cc1OC`, the activation is 7.25%.
As for `CSCCC(NC(=O)COc1ccccc1)C(=O)OCCOc1ccc(Br)cc1` (stereo not given), the activation is 4.3%.
As for `COc1ccc(-c2cc(C(=O)N(C)Cc3ccccc3)c3ccccc3n2)cc1`, the figure is 4.97%; as for `CSc1ncnc2c1ncn2CC(=O)C1CCC2C3CCC4=CC(=O)CCC4(C)C3CCC12C` (stereo not given), 15.7% (active).
For `CC(C)(C)OC(=O)NCCCCCNC(=O)c1nc[nH]c1C(=O)NCc1ccccc1`, the activation was 7.75%.
Turning to `O=C(NCCN1CCOCC1)c1ccc(/C=C2\Sc3ccccc3N(Cc3ccc(F)cc3)C2=O)cc1`, the activation is 9.85%.
As to `O=C(Nc1ccc(-c2nnc(-c3ccccc3)o2)cc1)c1ccc(Br)o1`, the activation is 1.44%.
As for `N#Cc1cccc(NC(=O)COC(=O)c2ccccc2C(=O)c2ccc(Cl)c([N+](=O)[O-])c2)c1`, the figure is 10.4%; as for `CSc1nc(-c2ccccc2)nc(C(Cl)Cl)n1`, 2.33%; as for `COC(=O)Cc1nnn2c1[C@H](C)[C@H](c1ccccc1Br)OCC2`, 9.39%.
Under `COc1ccc(CCNC2=C(Cl)C(=O)N(Cc3ccccc3)C2=O)cc1OC` stands 10.4%.
As for `O=S(=O)(c1cccs1)N1CCCc2nc(-c3ccc(Br)cc3)ccc21`, the figure is 5.49%; as for `Nc1nonc1-n1nnc(C(=O)N/N=C/c2c[nH]c3ccccc23)c1-c1ccccc1`, 6.4%; as for `C=CCn1c(SCc2cccc(F)c2)nc2cc(C(=O)N3CCC(C(N)=O)CC3)ccc2c1=O`, 10.2%.
As to `Cc1ccccc1OCC(=O)Nc1ccc(N2CCN(C(=O)C(C)C)CC2)c(Cl)c1`, the activation was 11.8% (active).
Turning to `Cc1ccc(-n2c(C)cc(/C=N\NC(=O)CC(=O)NC(C)C)c2C)cc1`, the activation was 8.51%.
As for `CCOc1cc(/C=N/NC(=O)c2cc(-c3ccccc3)nc3ccccc23)ccc1O`, the figure is 7.59%; as for `COc1ccc(CCNC(=O)C(=O)NCC2OCCN2S(=O)(=O)c2ccc(OC)c(C)c2)cc1` (stereo not given), 7.62%.
As for `COc1ccc(C(=O)Nc2cccc(NC(=O)c3ccc(OC)cc3OC)n2)c(OC)c1`, the figure is 8.74%; as for `O=C(CCc1ccccc1)Nc1cccc(-c2nnc(-c3ccco3)o2)c1`, 11%.
Regarding `CCOc1ccc(N2CC(C(=O)N/N=C/c3sccc3C)CC2=O)cc1` (stereo not given), the activation was 1%.
Consider `COc1cc(/C=C2/C(=O)ON=C2C)ccc1OCc1ccccc1F`, for which the activation is 12.4% (active).
As for `CCC(=O)Oc1cccc(C(=O)Nc2ccc(-c3nnc(-c4ccco4)o3)cc2)c1`, the figure is 4.99%; as for `CCc1ccc2c(c1)NC(=O)C2(C)Cc1ccc(OC(F)(F)F)cc1` (stereo not given), 14.4% (active); as for `Cn1c2ccccc2c(=O)c2c(=O)n(Cc3ccco3)c(COc3ccccc3)nc21`, 11.7% (active).
As for `C=CCC[C@H](Cc1ccc(F)cc1)C(=O)OC[C@H](C)NC(=O)[C@H](CC=C)CC(=O)N(CCO)Cc1ccccc1`, the figure is 8.66%; as for `CSCCC(NC(=O)COc1ccccc1)C(=O)OCC(=O)c1cc2ccccc2o1` (stereo not given), 7.36%.
